Measurements published in PubChem BioAssay (EPA / NIEHS).
Calls of active or inactive are those of the source. The calls were made as follows: active = hit-call score of the fitted dose curve at least 0.9, where 1 is the maximum; inactive = score below 0.9.

Experiment: APR_HepG2_P-H2AX_24hr: Apredica 24-hour HepG2 Assay for H2AX Phosphorylation (AID 2282920)
Conditions: high-content imaging, actives raise or lower the signal
Method: APR_HepG2_24hr is a cell-based, multiplexed-readout assay that uses HepG2, a human liver cell line, with measurements taken at 24 hours after chemical dosing in a 384-well plate.APR_HepG2_P-H2AX_24hr is one of 10 assay component(s) measured or calculated from the APR_HepG2_24hr assay. It is designed to make measurements of dna content, a form of viability reporter, as detected with fluorescence intensity signals by HCS Fluorescent Imaging technology.Data from the assay component APR_HepG2_P-H2AX_24hr was analyzed into 1 assay endpoint. This assay endpoint, APR_HepG2_P-H2AX_24hr, was analyzed with bidirectional fitting relative to DMSO as the negative control and baseline of activity. Using a type of viability reporter, measures of protein for gain or loss-of-signal activity can be used to understand the signaling at the pathway-level as they relate to the gene . Furthermore, this assay endpoint can be referred to as a primary readout, because this assay has produced multiple assay endpoints where this one serves a signaling function. To generalize the intended target to other relatable targets, this assay endpoint is annotated to the dna binding intended target family, where the subfamily is cellular response to DNA damage stimulus.
Cells were treated with dimethyl sulfoxide (DMSO) as a solvent control at a final concentration of 0.5% v/v or with compounds in DMSO with a resulting final DMSO concentration of 0.5% v/v. Compound treatment was done at concentrations of 0.39, 0.78, 1.56, 3.12, 6.24, 12.5, 25, 50, 100, and 200 uM in duplicate on each plate. Cells were treated with compounds for 1, 24, or 72 hr. Carbonyl […] m-chloro-phenylhydrazone (CCCP) and taxol were used as positive controls for mitochondrial function and cytoskeletal stability, respectively; DMSO served as the negative control for this experiment. Cells were fixed by the direct addition of 50 uL formaldehyde in Hank's Balanced Salt Solution (HBSS) to a final concentration of 3.7%. After incubation in the fixation medium for 30 min at room temperature (293-298 K), cells were rinsed twice with HBSS and treated with cell permeabilization buffer (16 uL of 0.5% Triton X-100) for 10 min at room temperature (293-298 K) before labeling. For mitochondrial membrane potential and mitochondrial measurements, pre-fixed cells were incubated with 50 uL of MitoTracker Red CMXRos (Invitrogen) at a concentration of 250 nM for 30 min before fixation. In the remaining cases, post-fixed cells were labeled by incubation with a multiplexed mixture of primary antibodies in HBSS for 60 min at room temperature (293-298 K) to detect immunoreactivity of c-Jun (1:500), phospho-histone H3 (1:100), phospho-histone H2A.x (1:200), p53 (1:400), alpha-tubulin (1:200) and Hoechst 33342 (2 ug/mL). Cells were labeled for multiplexed imaging on two separate plates: a) Hoechst 33342, MitoTracker Red, phospho-histone H3, and alpha-tubulin, and b) Hoechst 33342, phospho-histone H2A.x, and c-Jun. A final rinse with HBSS (50 uL) was performed before analysis. The primary and secondary antibodies for the proteins were phospho-histone H3 (rabbit anti-phospho-histone H3 and FITC-donkey anti-rabbit IgG), phospho-histone H2A.x (mouse anti-phospho-histone H2A.x and FITC-donkey anti-mouse IgG), c-Jun (rabbit anti-phospho-c-Jun and Cy3-donkey anti-rabbit IgG), p53 (sheep anti-p53 and Cy5-donkey anti-sheep IgG), alpha-tubulin (mouse anti-alpha-tubulin and Cy5-donkey anti-mouse IgG). These antibodies are available as the CellCiphr HepG2 assay kit (Millipore).Digital images of each well were captured using a Cellomics ArrayScan VTI (Thermo Scientific Cellomics) (0.8 NA objective, 0.63x optical coupler, and XF-93 filter set) at 20x magnification. The images were acquired using the autofocus feature of the ArrayScan instrument, which entails the following steps. First, the camera focuses on channel 1 (Hoechst 33342), where nuclei are identified. Second, a Z offset of 1 um is used for capturing mitochondria (MitoTracker Red). […]

SMILES	AC50	outcome
CCC(=O)O[C@H]1CC[C@H]2[C@@H]3CCC4=CC(=O)CC[C@]4(C)[C@H]3CC[C@]12C	108 µM (active)	
Oc1c(Cl)c(Cl)c(Cl)c(Cl)c1Cl		inactive
c1cc2ccc3cccc4ccc(c1)c2c34		inactive
CCCCCCCCCc1ccc(O)cc1		inactive
O=C(NC(=O)c1cc(F)c(F)cc1Cl)Nc1cc(F)ccc1N1CCC(C(=O)O)CC1		inactive
c1ccc(-c2ccccc2)cc1		inactive
CCCCCCCCCC[N+](C)(C)CCCCCCCCCC	6.27 µM (active)	
Clc1ccc(C(c2ccccc2Cl)C(Cl)(Cl)Cl)cc1 (stereo not given)	82.8 µM (active)	
CCCCCCOC(=O)c1ccccc1C(=O)OCCCCCC		inactive
CCNc1nc(NC(C)C)nc(SC)n1		inactive
Cc1cccc([N+](=O)[O-])c1		inactive
Oc1ccc(C(c2ccc(O)cc2)(C(F)(F)F)C(F)(F)F)cc1		inactive
O=C(O)C(F)(F)C(F)(F)C(F)(F)C(F)(F)C(F)(F)C(F)(F)C(F)(F)C(F)(F)C(F)(F)F	113 µM (active)	
Cc1cccc(C)c1N		inactive
CC1=C2C[C@H]3[C@@H](CC=C4C[C@@H](O)CC[C@@]43C)[C@@H]2CC[C@]12O[C@@H]1C[C@H](C)CN[C@H]1[C@H]2C	33.4 µM (active)	
O=C(O)C(F)(F)C(F)(F)C(F)(F)C(F)(F)C(F)(F)F		inactive
CCCN(CCC)N=O		inactive
Nc1ccc(-c2ccc(N)cc2)cc1	91.2 µM (active)	
CCC(C)(c1ccc(O)cc1)c1ccc(O)cc1	104 µM (active)	
C=CC(=O)NCNC(=O)C=C		inactive

SMILES	AC50	outcome
CCCCCCCCOC(=O)c1ccccc1C(=O)OCCCCCCCC		inactive
O=S(=O)(O)C(F)(F)C(F)(F)C(F)(F)C(F)(F)F		inactive
Cc1cc(O)ccc1Cl		inactive
Cc1ccccc1[N+](=O)[O-]		inactive
NS(=O)(=O)C(F)(F)C(F)(F)C(F)(F)C(F)(F)C(F)(F)C(F)(F)C(F)(F)C(F)(F)F	100 µM (active)	
CC(c1ccc(O)cc1)(c1ccc(O)cc1)c1ccc(O)cc1	111 µM (active)	
CO/C=C(/C(=O)OC)c1ccccc1COc1cccc(C(F)(F)F)n1		inactive
CCOC(=O)C(O)(c1ccc(Cl)cc1)c1ccc(Cl)cc1	77.5 µM (active)	
ClC(Cl)=C(c1ccc(Cl)cc1)c1ccc(Cl)cc1	53.7 µM (active)	
Cc1ccccc1CO[C@@H]1C[C@@]2(C(C)C)CC[C@]1(C)O2		inactive
Clc1ccc(Cl)cc1		inactive
O=S(=O)(O)C(F)(F)C(F)(F)C(F)(F)C(F)(F)C(F)(F)C(F)(F)F		inactive
O=C(N[C@H]1CN2CCC1CC2)c1cc2ccoc2cn1		inactive
O=NN(c1ccccc1)c1ccccc1		inactive
Cc1ccc(O)c(C)c1		inactive
CCC(C)(CC)c1cc(NC(=O)c2c(OC)cccc2OC)on1		inactive
CCC(C)c1cc([N+](=O)[O-])cc([N+](=O)[O-])c1O (stereo not given)	67.4 µM (active)	
CCOP(=S)(OCC)SCSC(C)(C)C		inactive
CN(C)c1nc(=O)n(C2CCCCC2)c(=O)n1C		inactive
Oc1ccc(Cl)cc1Cl		inactive
